The entries come from a sample that favours hits as a whole.
Dicer processing = blocks human Dicer maturation of pre-miR-21; z-score at 25 µM; 47,000 tested, 6% active; cat-ELCCA pre-miR-21 Dicer processing, chemiluminescence; hits give high values; in the data active means z-score above about 3, passing the limit was not always enough;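 further: plate controls were vehicle for no effect and no enzyme for full effect; higher signal means more uncleaved substrate so more Dicer inhibition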
Active calls of the source: *.

SMILES	Dicer processing
CCC(CO)NS(=O)(=O)c1cc(-c2nnc3c4ccccc4c(C)nn23)ccc1OC (stereo not drawn)	2.8
CC1=C(C(=O)OCC2CCCO2)C(c2ccc(OCc3ccccc3)cc2)C2=C(CCCC2=O)N1 (stereo not drawn)	0.06
CCCN1C(=O)C(O)(CC(=O)c2cccs2)c2cc(Br)ccc21 (stereo not drawn)	2.3
COc1ccc(Br)cc1Cc1nc(C)cc(Cl)n1	0.41
Brc1cc2c(cc1[C@H]1Nc3ccccc3[C@H]3C=CC[C@H]31)OCO2	0.31
Cc1nc(N2CCN(c3ccccn3)CC2)nc2c1C(=O)CC(c1ccc(Cl)cc1)C2 (stereo not drawn)	-0.26
CCCc1n(CC(O)COc2ccc(OC)cc2)c2ccccc2[n+]1C (stereo not drawn)	-1.2
COc1ccccc1-c1nnc(Sc2ncccc2[N+](=O)[O-])n1-c1ccccc1	0.35
CCN(CC)Cc1cc(O)c(CN(CC)CC)cc1O	-2
Brc1ccc(C2Nc3cccc4cccc(c34)N2)cc1	5*
CS/C(NCc1ccco1)=C(/C#N)S(=O)(=O)c1ccc(Cl)cc1	-1.1
Cn1ccnc1C(O)c1ccccc1 (stereo not drawn)	1.3
Cc1cc(C)c(S(=O)(=O)Nc2cccc3ccc(C)nc23)c(C)c1	-0.95
Cc1ccc(CC2CC(=O)N(c3ccc(C(=O)O)cc3)C2=O)cc1 (stereo not drawn)	2.3
Cc1cc(Oc2ncccc2[N+](=O)[O-])c2ccccc2n1	-0.49
Cc1ccc(-c2noc(-c3cccs3)n2)cc1	-0.18
Cc1ccc(C(=O)Nc2nc(-c3ccc(C)c(Cl)c3)c(C)s2)cc1	1.4
CCOC(=O)c1c(O)c2ccccc2[nH]c1=O	0.85
O=C1CCC(=O)N1CNc1c(F)cccc1F	0.95
Cc1cc2nc(-c3cccc(N)c3)oc2cc1C	0.66
C=CCNc1oc(-c2ccc(F)cc2)nc1C#N	-0.55
Nc1cccc(C2=Nc3cccc4cccc(c34)N2)c1	3.2*
CCN1C(=O)C(O)(CC(=O)c2c(C)n[nH]c2C)c2ccccc21 (stereo not drawn)	0.08
CCc1ccc(N=C(N)N=C(N)N)cc1	0.41
Cc1ccc(CNCC(O)c2ccccc2)s1 (stereo not drawn)	-1
SMILES	Dicer processing
CCC1CCc2c(sc(NC(=O)CCCC(=O)O)c2C(N)=O)C1 (stereo not drawn)	0.38
O=C(Oc1nsnc1N1CCOCC1)N1CCOCC1	3.1*
CCOC(=O)c1ccc2nc(C(F)(F)F)nc(NCCCO)c2c1	-1.7
CN1CCc2c(sc3c2C(=O)NC(/C=C\c2ccccc2)N3)C1 (stereo not drawn)	1.4
CCCc1n(CC(O)COc2cccc(OC)c2)c2ccccc2[n+]1C (stereo not drawn)	-0.34
Cc1c2c(=O)n(-c3nc4ccccc4s3)nc-2cc(O)n1CCc1c[nH]c2ccccc12	1.5
COC(=O)c1sc(NC(C)=O)nc1C	-0.11
CCCCc1ccc(N=CNO)c(C)c1	4*
O=C(Cn1cc(C(=O)c2ccco2)c2ccccc21)NCc1ccco1	-1.1
CCCc1nc(-c2ccc(-c3ccc(OC)cc3)nc2OC)no1	0.52
CNC(=O)c1ccccc1S(=O)c1ccccc1CO (stereo not drawn)	1.8
C[C@H]1c2cccc(O)c2C(O)=C2C(=O)[C@]3(O)C(O)=C(C(N)=O)C(=O)[C@@H](N(C)C)[C@@H]3[C@@H](O)[C@@H]21	-0.88
Cc1cccnc1N1C(=O)C2C3c4ccccc4C(c4ccccc43)C2C1=O (stereo not drawn)	0.69
COc1ccc(CCNc2oc(-c3ccc(C)cc3)nc2C#N)cc1OC	-1.6
CC(O)(CS(=O)(=O)c1ccc(Cl)cc1)CS(=O)(=O)c1ccc(Cl)cc1	0.28
COc1cc(C2c3c(oc4ccc(F)cc4c3=O)C(=O)N2Cc2ccccc2Cl)ccc1O (stereo not drawn)	-0.43
O=C(O)c1ccc(-n2nnnc2SCc2cccc(Br)c2)cc1	4.9*
COc1ccccc1Nc1cc(=O)[nH]c(=O)[nH]1	3.6*
Cc1cc2nc(Nc3ncc4c(n3)CCCC4=O)nc(C)c2cc1C	0.83
O=C(CSc1nnnn1-c1ccccc1F)Nc1ccc2c(c1)OCO2	0.16
O=[N+]([O-])c1ccc(N/N=C2\CCSc3ccc(Cl)cc32)cc1	0.41
CN1CCN(C(c2cccs2)c2ccc3cccnc3c2O)CC1 (stereo not drawn)	0.94
O=C(NC1CCSC1=O)c1ccc(-c2ccccc2)cc1 (stereo not drawn)	-1.8
Cc1ccc(C(C)NC(=S)Nc2ccc(Cl)cc2)c(C)c1 (stereo not drawn)	-0.11
O=C(Nc1cc(C(F)(F)F)ccc1Cl)C(=S)N1CCOCC1	-0.41
SMILES	Dicer processing
COc1ccc(-c2c(C)oc3cc(OC(C)C(=O)O)ccc3c2=O)cc1OC (stereo not drawn)	1.3
O=C(O)COCC(=O)N(Cc1ccccc1)Cc1cccs1	0.77
CCSc1nc2ccccc2n1CC(N)=O	6.7*
COc1cc(OC)cc(C(C)(C)OC(=O)N[C@@H](Cc2ccccc2)C(=O)O)c1	-0.15
CCCCOC(=O)C1=C(C)NC2=C(C(=O)CC(C)(C)C2)C1c1ccccc1Cl (stereo not drawn)	1.2
O=C(Nc1ccc2oc(-c3ccc(F)cc3)nc2c1)c1ccc([N+](=O)[O-])o1	3*
O=c1sc2ccccc2c(N2CCN(c3ccccc3)CC2)c1[N+](=O)[O-]	0.84
CC(C)(C)c1ccc(S(=O)(=O)N(C(=O)c2ccncc2)c2ccc3oc(=O)sc3c2)cc1	6.7*
Cc1cc(NS(=O)(=O)c2ccc(NS(=O)(=O)c3cc(C)c(Cl)cc3Cl)cc2)no1	-0.3
O=C1c2cccc3cc([N+](=O)[O-])cc(c23)C(=O)N1Cc1ccncc1	3.5*
O=[N+]([O-])C1=Cc2cc(Cl)cc(Cl)c2OC1c1ccc(F)cc1 (stereo not drawn)	5.2*
COc1ccc(-c2nnc(Nc3ccc4c(c3)ncn4C)c3ccccc23)cc1	2.6
CC(C)(C)NC(=O)N1CCN(c2ncnc3scc(-c4ccccc4)c23)CC1	0.61
Cc1ccc(/C(O)=C/C(=O)C(=O)NNC(=O)c2cc(C)nc3ccccc23)cc1	3.2*
Cc1ccc2oc3c(c(=O)c2c1)C(c1ccc(O)cc1)N(Cc1ccc(F)cc1)C3=O (stereo not drawn)	-0.22
COC(=O)c1ccc2c(c1)N(C)S(=O)(=O)c1cnc(SCC(=O)Nc3ccccc3)nc1-2	5*
O=c1cc(C(F)(F)F)[nH]c2n[nH]c(-c3cccs3)c12	-0.39
Fc1ccc(-c2cn(-c3ccccc3)c3[n+]2CCS3)cc1	-2
CC(C)(C)c1ccc(C(=O)n2c(=S)oc3ccc(Cl)cc32)cc1	-0.04
O=C(O)CCn1c(=O)oc2ccccc21	0.24
O=C(O)CSCC(=O)Nc1cccnc1	5.6*
CC(C)(C)C(=O)OC/C(N)=N/OC(=O)c1ccccc1	1.8
CC(C)OC(=O)Cn1nnc2sc3c(c2c1=O)CCCC3	0.55
O=C1C(=Nc2ccccc2)c2ccccc2N1Cc1ccccc1	-1.8
c1ccc(Nc2nc3c(s2)CCCC3)cc1	4*
COc1cc2c(cc1OC)C(c1ccccc1N)=NCC2	-2.9
Cc1cc(C)c2c(N)c(C(N)=O)sc2n1	0.03
CCOC(=O)c1c(F)c(F)c(S(C)(=O)=O)c(F)c1F	-0.42
COCCCNC1=C(C#N)C(=O)NC(c2cccs2)S1 (stereo not drawn)	3.1*
CCOC(=O)c1cccc(C(=O)O)n1	0.56
